From ChEMBL document CHEMBL4513216, “Probing the Open Global Health Chemical Diversity Library for Multistage-Active Starting Points for Next-Generation Antimalarials” (ACS Infect Dis, 2020) come the findings set out here.

About 2,100 (3.2%) of roughly 65,000 compounds showed an effect of 50% or more. The median lay at about -52%. The list comes from a sample in which strong results are over-represented; it also holds similar structures and randomly drawn compounds.

For the assay, the system named is Plasmodium falciparum. In words: Screen against P. falciparum Asexual Blood Stage (ABS), at 5uM. The assay is classed as functional, Dd2. The conditions noted are these: tested at 5 uM.
For the molecule `Cc1nc(CN2CCN(C(=O)Cc3cccc(Cl)c3)CC2)no1`, the INHIBITION is reported as -18.4%. On to `Fc1cnc(N2CC3(CCN(CC4CC4)C3)C2)nc1`, for which the INHIBITION is -62.7%. The same measure for `N#Cc1ccc(S(=O)(=O)NCCn2ccnc2)cc1Cl`: -39.2%.

For `CCN1C[C@@H]2CN(Cc3cccs3)C[C@@H]2C1=O`, the INHIBITION is 37.6%.

Turning to `CN(C)C(=O)c1ccc(-c2cccc3c2CCNC3)o1`, the INHIBITION is given as -44.3%.

In the case of `O=C(c1ccncc1)N1C[C@@H]2OCCN(CCN3CCCC3)[C@@H]2C1`, the INHIBITION turned out to be -29.2%. The same measure for `CCN1CCNC(=O)C12CCN(C(=O)c1ccccn1)CC2`: -86.3%; for `Cc1nnc([C@@H]2CC[C@@H]3[C@@H](CCN3Cc3ccccn3)O2)o1`: -18%. The same measure for `c1ccc(COC[C@H]2CC[C@H]3[C@H](CCN3Cc3cccs3)O2)nc1`: -43.6%. The same measure for `CC[C@H](C)[C@@H](CO)NC(C)Cc1ccc(Cl)cc1` (some centres not stated): 18.9%; for `Cc1nc(NCC2CC2)nc2c1COCC21CCNC1` (configuration not stated): -88.5%.

In the case of `CS(=O)(=O)N1CCC(Nc2ccnc3ccc(Cl)cc23)CC1`, the INHIBITION is recorded as 88.6%. Consider `Cc1nc(O)cc(CNC(=O)CC[C@@H]2CCCN3CCCC[C@H]23)n1`, for which the INHIBITION is on record as -4.68%. The same measure for `COc1ccccc1CN(C)C(=O)CN1CC(n2nc(C)cc2C)C1`: 78.2%; for `COCCN1C(=O)CC[C@@H]2[C@@H]1CCN2Cc1c(C)noc1C`: -35.6%; for `O=C1CO[C@H]2CN(C3CCOCC3)C[C@H]2N1Cc1ccncc1`: -53.2%. For the molecule `O=C(CC1[C@H]2CN(Cc3ccncc3)C[C@@H]12)N1CCCC1` (some centres not stated), the INHIBITION is -109%. The same measure for `O=C1NC2(CCNCC2)CC1c1ccccc1` (configuration not stated): -129%; for `CN(C)CCN1CCO[C@H]2CN(Cc3ccccn3)C[C@H]21`: 11.1%.

Regarding `CCCSCC(=O)N1C[C@@H]2CC[C@H]1CN(Cc1cccnc1)C2`, the INHIBITION was -60%. In the case of `CC(=O)c1cc(C(=O)N2CC[C@H]3CC[C@@H](C2)N3C)c(=O)[nH]c1C` it was -102%; in that of `Nc1cc(-c2c[nH]nc2C2CCCN2CCCc2ccccc2)ccn1` (configuration not stated), 77.3%. The same measure for `O=C(c1ccc(-n2ccnc2)nc1)N1CCN2CCCCC2C1` (configuration not stated): -56.6%; for `Cc1nc(NCc2ccco2)nc2c1COCC21CCNC1` (configuration not stated): 21.7%. In the case of `Cc1cccc(CN2CC[C@H]3[C@H]2CCN3Cc2cnn(C)c2)n1` it was -127%.

As for `C1=C(c2c[nH]c3ncccc23)CCN(Cc2nnc(C3CC3)o2)C1`, the INHIBITION is -48.5%.

In the case of `Cc1ccccc1N1CCCN(CC2(O)CCCNC2)CC1` (configuration not stated), the INHIBITION is listed as 87.7%. The same measure for `CC(C1CCN(Cc2c(Cl)ccc(O)c2Cl)CC1)N1CCN(C)CC1` (configuration not stated): 87.2%; for `Cn1ncc2c1NC(=O)CSC2c1ccc2c(c1)OCO2` (configuration not stated): -86%.

Regarding `OC[C@@H]1CN2CCN(c3ccccn3)C[C@@H]2[C@H]1c1ccccc1`, the INHIBITION is recorded as -7.96%.

In the case of `CC(C)=CCN1CCC2(CC1)c1ccccc1[C@@H](N1CCSCC1)[C@@H]2O`, the INHIBITION is 78.5%. The same measure for `Cc1ccc(CNC(CN2CCN(C)CC2)c2ccccc2)cc1` (configuration not stated): 79.5%. As for `O=C(COc1coc(CN2CCCC2)cc1=O)Nc1cc(Cl)ccc1Cl`, the INHIBITION worked out at 80.6%. The same measure for `OCCN1CCCC(c2cccc(-c3ccccc3F)n2)C1` (configuration not stated): 83.4%.

As for `CCCn1ccnc1CN1CCCC1c1ccccn1` (configuration not stated), the INHIBITION is reported as 86.8%. In the case of `Cc1ccccc1C1(C(=O)NCCN2CCCC(C)C2)CCOCC1` (configuration not stated) it was 88.1%; in that of `Cc1ccc(C(C)NCCc2nccn2Cc2ccccc2)o1` (configuration not stated), 80.7%. The same measure for `CNC(=O)[C@H]1C[C@@H]2CN(C(=O)c3ccncc3F)C[C@@H]2N1C`: -96.9%; for `Cc1sc2nc(C(F)(F)F)nc(N3CCCN(C)CC3)c2c1C`: 76.1%. In the case of `CCNC(=O)CCC(=O)NC(C)Cc1ccccc1Br` (configuration not stated) it was -67.5%; in that of `O=C(N1CCOCC1)N1CCCC2(CCCNC2)C1` (configuration not stated), -45.8%.

Turning to `FC(F)(F)c1ccccc1CCC1CCCN(Cc2cscn2)C1` (configuration not stated), the INHIBITION came out at 79.6%. For the molecule `O=C(N[C@H]1CN[C@H]2CCCO[C@H]21)c1cscn1`, the INHIBITION is listed as -37.2%. In the case of `NC(=O)CN1CCCN(C(=O)Cc2ccc3ccccc3c2)CC1` it was -22.8%; in that of `Cc1nc(CN2CCCC(CCc3ccccc3C(F)(F)F)C2)no1` (configuration not stated), 45.9%; in that of `Cc1noc(C)c1CN1CCOC2(CCCN(c3nncs3)C2)C1` (configuration not stated), -103%. In the case of `Cc1cnn(CCNCc2nccn2Cc2ccccc2)c1` it was 83%.

With `O=C(NCc1cccnc1)C1=NOC2(CCCN(CCO)C2)C1` (configuration not stated), the INHIBITION is reported as -58.4%. In the case of `Cc1noc([C@@H]2C[C@H]3OCC[C@H]3N(C(C)C)C2)n1` it was -89.1%; in that of `O=C(N[C@H]1CN[C@H]2CCCO[C@H]21)c1cccnc1`, -13.5%. The same measure for `CC(=O)C1(c2ccccc2)CCN(C(=O)c2ccn3nnnc3c2)CC1`: -138%. In the case of `O=C(Cc1ccccc1)N1CCC2(CCN2Cc2ccc(F)cc2)C1` (configuration not stated) it was -12.1%; in that of `CC(C)N1CCN(C(=O)Cc2csc(-c3ccco3)n2)CC1`, -22.2%; in that of `CC[C@H](C)[C@@H](CO)NC(C)Cc1ccccc1F` (some centres not stated), 49.7%. As for `O=C(NCc1cnn2cccnc12)C1CC2(CCNCC2)CN1` (configuration not stated), the INHIBITION is given as -20.8%. In the case of `Cc1cc(CN2CCC(CNS(=O)(=O)c3ccc(C)s3)CC2)c(C)o1` it was 87.7%.

Turning to `CC(C)n1cc(C(=O)NC2CN3CCC2CC3)c2ccccc21` (configuration not stated), the INHIBITION was -24.9%. The same measure for `O=C(NCc1ccccn1)[C@]12COC[C@H]1CN(C1CCC1)C2`: -26.3%.

Turning to `CC(C)Cc1ncc2c(n1)CN(C(=O)c1ccc(CN3CCCC3)o1)C2`, the INHIBITION is reported as 70.3%. The same measure for `COCCN1CCOCC2(C1)CN(C(=O)c1conc1C)CCO2` (configuration not stated): -10.5%. The same measure for `Cc1ncc(CN2CCN(C(=O)N(C)C)[C@@H]3CS(=O)(=O)C[C@@H]32)cn1`: -106%.

In the case of `Cc1cccc(Nc2cccc(C3CCCN(Cc4ncc[nH]4)C3)n2)n1` (configuration not stated), the INHIBITION is on record as 89.4%. The same measure for `COc1cccc(-c2nc(CNCCCn3cccn3)cs2)c1`: 76.3%; for `CN1CCC(N(C)c2ccccc2CNCc2ccco2)CC1`: 85.9%; for `c1ccc(O[C@@H]2CN(Cc3nccs3)[C@@H]3CCCO[C@@H]32)nc1`: -4.8%. Regarding `CC1CCN(CC(=O)N(Cc2ccccc2)Cc2nccs2)C1=O` (configuration not stated), the INHIBITION was -96.3%. The same measure for `Cc1cc(C)c(CNc2nc3ccccc3cc2CO)c(=O)[nH]1`: 21.9%.
